The values that follow come from the supplement of paper PMC6555819.

The test relates to VDR:RXRa (NR concentration 270 nM, RXRa partner concentration 90 nM). The experiment in a line: PBM binding z-score (relative to random genomic background probes); higher = stronger binding; sequences stand for … in GC…GCGATTGACAGCGTAGAATGAAGG
As for the experimental part: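 Protein-binding microarray (Agilent 4x180K custom design, double-stranded 60-nt probes: 5' GC cap, 34-nt variable region, 24-nt constant primer region; full probe sequence given). Purified or IVT nuclear receptor:RXRα heterodimers (3:1 NR:RXRα, mostly 270:90 nM) or homodimers were incubated for 1 h in PBS with 2% milk and no ligand, then detected with Alexa488 antibodies. Fluorescence from o1-orientation probes (~5 replicates averaged) was converted to z-scores against 500 random hg19 background probes. Variable regions are seed direct-repeat (DR0–DR5) sites, all their single-nucleotide variants and half-site ablations.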
TCTATTAGTTGAAGGGCAAACGACGAGTCCGTTT yielded a PBM binding z-score of 1.45.
For ACTAGCAGGCCAAGTTTGGGTCATTCAAACAAAG, the PBM binding z-score amounted to 1.07.
TCATGTAGGTAATACAGGTGAAAGTCGGCATCTA yielded a PBM binding z-score of 0.207.
As to CCTCGGAGGACAGAAGGTCAGAGCAGTCCGCTTT, the PBM binding z-score was determined as 1.82.
Regarding ACTATTAGTTGAGATGAGGGCAACCGATAGGTTG, the PBM binding z-score is 0.654.
To ATACCAAGGAGATCGTGAGGTCGTTGATACTAAC belongs 1.44; to AGAATGAGGTTACCAAAGATCAGGGGAACGCTTG, 1.49.
To ACTAGCAGGCCAAGGGGCACTCAAGATTAGTCCG belongs -0.375.
With TCTATTAGTTGAAGCGCAACCGACGAGTCCGTTT, the PBM binding z-score came out at 0.736.
CCTTACGGGTCACGAGGATATAGCACGACGAGCG displayed a PBM binding z-score of 3.9.
To CGAACGAGGGCATGATTTGATAGCAAATGCCGAT belongs 0.55; to CCTGACGGGTCACGAGGTTATAGCACGACGAGCG, 4.62.
Sequence CAAACTAGGTCACAGAGGTCATAGTCCGTGCGTA registered a PBM binding z-score of 8.31.
On to CGAACTAGGTTATCCAGGACAGTGAATACATTGA, for which the PBM binding z-score amounted to 1.57.
For CCAGACCGGTGAAAGGTAACTCAGTCTGGTACGC, the PBM binding z-score amounted to 0.137.
Regarding TGAATGAGGTTATAAGATCAGGGGACGTTGCAAA, the PBM binding z-score was found to be 1.16.
As to ATCTCTATGTAAGACTCAGTTCAGTGAAGAACGC, the PBM binding z-score is 0.971.
For the sequence ATATGTAGGTTACATCCAGGTCATTCAGGCTATG, the PBM binding z-score was found to be 4.11.
In turn, CCTACTCGGCCAAGGTCATTGATCAGTCAAAGCA registered a PBM binding z-score of 3.51.
The value for CAAACTAGGTCACAGAGGTCAAGGTCCGTGCGTA was 7.73; that for CCTTACGGGTCACGAGGTTAAAGCACGACGAGCG was 5.59.
To ATATGTCGGTTACATCCGGGTCATTCAGGCTATG belongs 3.53.
Turning to GCTTACGGGTCAACGGTTATAGCATGAATAGAAT, the PBM binding z-score amounted to 3.88.
With TCTAGTTGGACACGGAGGTCACACACGACGGGTA, the PBM binding z-score stood at 3.76.
For ACTAGCAGGCCAAGGGTCGCTCAAGATTAGTCCG, the PBM binding z-score is 0.00609.
Sequence TCTCGGAGGACACGAAAGGTCAGGGCTCGACATC displayed a PBM binding z-score of 3.43.
For the sequence GATACAGGGTCAGCTAGAGGCCAGAGTCTGGAAA, the PBM binding z-score amounted to 3.26.
On to CGTCAAAGTTCAATTAAGGTAACGTAAAGCACGC, for which the PBM binding z-score was determined as 3.98.
Turning to TAGCCTAGGTCAGACCGGGCCAGTATACGCTATA, the PBM binding z-score was determined as 0.854.
Sequence ATCGGAAGGTCGAAGGTGAGTATACCCACCCGAA showed a PBM binding z-score of 1.5.
As for TCTAGCAGGCCGGAGGGTCACTCAAGAGGTACGG, the PBM binding z-score worked out at 1.03.
The sequence CAAACTAGGTCACGCAAGGTCAAAGTCGAATGAC showed a PBM binding z-score of 6.9.
The value for GCGACTGGGGCATCAGCAGGTTACCAGAACTTAA was -0.205; that for ACTGGGAGGACAAAGGTCAGAGCTACGCCAGTGA was 3.73.
In the case of CGAAAGAGGGCATGAGTTGATAGCAAATGCCGAT, the PBM binding z-score is 1.22.
With TTAATGAGGTTATAAGATCAGGGAACGTTGCAAA, the PBM binding z-score was found to be 1.27.
TCTAGTTGGTCACGGAGATCACACACGACGGGTA returned a PBM binding z-score of 0.966.
Consider CGTCCAAGGACAGAGAGGTCAGTGAATGCCGAGT, for which the PBM binding z-score was found to be 3.03.
The sequence CCGACTGGAGCATAAGGTTACCATAAGCCAGCCC yielded a PBM binding z-score of 0.0802.
ATCTCAAGGTAAAGTTCAGTGAAAGATCGATAGA yielded a PBM binding z-score of 1.8.
